Bioassay records: PubChem BioAssay, The Scripps Research Institute Molecular Screening Center
M1 antag: human M1 muscarinic receptor antagonists, primary screen, CHO-K1 cells, Fluo-8 calcium fluorescence, 1536-well; Muscarinic acetylcholine receptor M1 (Homo sapiens), P11229; CHO-K1 hM1, ACh EC80 antagonist; inhibition, % at 3 µM; 360,000 tested, 1.3% active;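 active means percent inhibition above its own plate's cutoff, namely the mean of that plate's compound wells plus 3 SD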;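 further: peak over basal fluorescence ratio during 140 s after agonist addition; 0% = ACh EC80 plus DMSO and 100% = DMSO alone without agonist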
Target sequence (P11229 whole entry, looked up): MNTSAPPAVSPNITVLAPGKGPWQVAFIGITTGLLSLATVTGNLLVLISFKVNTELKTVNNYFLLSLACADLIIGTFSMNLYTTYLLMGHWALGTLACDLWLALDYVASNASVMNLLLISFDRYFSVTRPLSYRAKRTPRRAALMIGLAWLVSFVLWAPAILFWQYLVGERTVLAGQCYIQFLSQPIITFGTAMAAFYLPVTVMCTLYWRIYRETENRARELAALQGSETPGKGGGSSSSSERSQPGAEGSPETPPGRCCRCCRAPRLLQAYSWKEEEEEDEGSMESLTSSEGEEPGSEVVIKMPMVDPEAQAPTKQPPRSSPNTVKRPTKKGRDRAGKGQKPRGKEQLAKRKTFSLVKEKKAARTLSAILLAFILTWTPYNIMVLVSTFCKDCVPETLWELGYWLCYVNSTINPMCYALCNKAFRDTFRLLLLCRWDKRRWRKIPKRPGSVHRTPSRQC
M1 PAM: human M1 muscarinic receptor positive allosteric modulators, primary screen, CHO-K1 cells, Fluo-8 calcium fluorescence, 1536-well | CHO-K1 hM1, ACh EC20; 0% = ACh EC20, 100% = maximal ACh | activation, % at 3 µM | 360,000 tested, 0.088% active | AID 588819, 2011; in the data active means activation above about 19%, passing the limit was not always enough
CHO-K1 Ca antag: counter-screen for M1 antagonists: effect in parental CHO-K1 cells | 360,000 tested, 0.6% active | AID 602250 | inhibition, % at 3 µM | ATP-induced calcium, Fluo-8 fluorescence;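 active means inhibition above a per-plate cutoff, the plate's mean sample inhibition plus 3 SD, cut at about 24% in these data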;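 further: 0% = DMSO plus EC80 ATP and 100% = DMSO alone without ATP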
CHRM1 agonist: human M1 muscarinic receptor agonists, primary screen, Fluo-8 calcium fluorescence, CHO-K1 cells, HTS. Muscarinic acetylcholine receptor M1 (Homo sapiens), P11229. CHO-K1 hM1, agonist mode; 0% DMSO, 100% acetylcholine EC100. activation, % at 3 µM. 360,000 tested, 0.33% active;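 active means activation above the run's mean compound activation plus 3 SD, cut at about 16% in these data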;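 further: peak over basal fluorescence ratio within a 140 s kinetic read after compound addition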
CHO-K1 Ca ag: counter-screen for M1 agonists: effect in parental CHO-K1 cells; Fluo-8 calcium fluorescence; scaled to maximal ATP response, vehicle zero; activation, % at 3 µM; 360,000 tested, 0.48% active; AID 602248, 2012; in the data active means activation above about 15%;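 further: untransfected CHO-K1 host cells lacking M1 receptor as counterscreen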
M1 PAM parental: nonselective calcium activators in parental CHO-K1 cells, primary screen, counter-screen for M1 PAM project, cell-based, Fluo-8 calcium fluorescence, full deck, 1536-well; ATP EC20; 0% at ATP EC20, 100% at ATP max; activation, % at 3 µM; 360,000 tested, 0.02% active;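 active means activation above the run cutoff, the mean activation of all test compounds plus 3 SD, cut at about 40% in these data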;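 further: peak over basal fluorescence ratio in a 140 s read after ATP addition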
An asterisk follows results filed as active; / = no result given. Compounds with a hit are over-represented: about 2.3% of the library has one in this group of screens.

SMILES | M1 antag | M1 PAM | CHO-K1 Ca antag | CHRM1 agonist | CHO-K1 Ca ag | M1 PAM parental
COc1ccc(-n2nc(C(=O)NCC(=O)N3CCOCC3)c3ccccc3c2=O)cc1OC | -6 | 3 | -15 | -3 | 3 | 15
CN(C)/C=C1\C=C2C(=O)c3ccccc3N2C1=O | 34 | -17 | 41* | 141* | 165* | -19
COC(=O)c1cccc(NC(=S)Nc2ccc(Cl)c(Cl)c2)c1 | 14 | -6 | 26* | 5 | 8 | -18
Cn1c(-c2ccc3c(c2)OCO3)cnc1NCc1ccccc1 | 10 | -21 | -2 | -7 | 3 | -7
CCN(C)C1CN(Cc2cn(Cc3cccc(C(F)(F)F)c3)nn2)S(=O)(=O)C1 (stereo not drawn) | / | / | -17 | / | 0 | 15
CC1(C(O)(C#CC[N+]2(C)CCCCC2)c2ccccc2)CCCC1 (stereo not drawn) | 72* | -32 | 22 | -13 | 0 | -15
Cc1cc(OCC(=O)Nc2ccncc2)ccc1Cl | 28 | -11 | 35* | 2 | 10 | -19
CC(C)N1CCCC(C)(C(=O)Nc2cccc(Oc3ccccc3)c2)C1 (stereo not drawn) | 36* | -20 | -14 | -10 | 0 | 14
CC(=O)Nc1ccc(C(=O)NC2CCSc3ccccc32)cc1 (stereo not drawn) | -13 | 8 | -11 | -6 | 2 | 20
Cc1c(Br)c([N+](=O)[O-])nn1C(C)C(=O)NCc1ccco1 (stereo not drawn) | 3 | 6 | -2 | -8 | 0 | 5
C[C@@H](c1ccccc1)N1C[C@@H](COCc2ccccc2)Oc2cc(N3CCC[C@H]3C(N)=O)ccc2S1(=O)=O | / | / | -8 | / | 0 | 1
COc1ccc(NCc2ccc(OC)c(Cn3ccnc3)c2)c(OC)c1 | 34* | -22 | -3 | -9 | 5 | -3
NCC/C=C1/c2ccccc2CSc2ccccc21 | 69* | -22 | -4 | -6 | 1 | 4
CC(C)CC1C(=O)N(Cc2cn(Cc3ccco3)nn2)CCS(=O)(=O)N1Cc1ccc(-c2ccccc2)cc1 (stereo not drawn) | -4 | 8 | -5 | -1 | 2 | 14
Cc1[nH]c2c(ccc3cccnc32)c1C | -7 | 11 | 11 | -2 | 0 | -13
CC(C)N(C(=S)NCc1ccccc1)C(C)C | 13 | -7 | 26* | -5 | 0 | -6
CC(=O)N(C)C[C@@H]1Oc2ncc(Br)cc2C(=O)N([C@H](C)CO)C[C@@H]1C | -6 | -1 | -8 | -1 | 1 | -5
COc1ccccc1C(=O)Nc1ccnn1C1CCN(CCCC2CCCC2)CC1 | 12 | -11 | -8 | -5 | 1 | 0
O=C(Nc1ccccc1)Nc1cc(OCC(F)(F)F)cc(OCC(F)(F)F)c1 | 25* | -21 | 32* | -1 | 13 | -12
COc1ccc(CNC(=O)CCC(=O)n2ncc3cc(C)ccc32)cc1 | -14 | 12 | 24* | -6 | 0 | -7
Fc1cccc(Cc2c(-c3ccco3)nc3ccc(Br)cn23)c1 | -17 | 5 | -21 | -1 | 0 | 22
CC(C)C(O)(CC#CCN1CCCC1)c1ccccc1 (stereo not drawn) | 99* | -26 | -8 | -8 | 2 | 17
O=S(=O)(c1ccc2c(c1)OCCCO2)N1CCNCC1 | -8 | 9 | -14 | -5 | 0 | 15
CCOC(=O)c1sc(NC(=O)CSc2n[nH]c(-c3ccccc3)n2)c(C#N)c1C | 19 | -15 | 27* | 5 | 10 | 1
O=C(NCc1ccc(Cl)cc1)c1ccc(-c2ccc(F)c(F)c2)c2ccoc12 | -5 | 2 | -2 | -3 | 0 | 5
SMILES | M1 antag | M1 PAM | CHO-K1 Ca antag | CHRM1 agonist | CHO-K1 Ca ag | M1 PAM parental
CC(C)N(C(=S)NCc1ccccc1)c1ccccc1 | -4 | 3 | -1 | -12 | 0 | 14
CC1C(=O)N(Cc2cn(Cc3ccco3)nn2)CCS(=O)(=O)N1Cc1ccc(-c2ccccc2)cc1 (stereo not drawn) | -16 | 11 | -17 | -2 | 0 | 15
COc1ccc(CN2CCOCC2)cc1 | -11 | 13 | -4 | -3 | 0 | 25
CCc1ccc(OC)c(S(=O)(=O)Nc2ccc(Cc3ccncc3)cc2)c1 | 36* | -18 | 12 | -6 | 15* | 18
Clc1ccc(Cn2ncc3c(N4CCN(c5ccccc5)CC4)ncnc32)cc1 | 14 | -9 | 7 | 0 | 2 | 0
O=C(C1COc2ccccc2O1)N1CCN(c2ccccc2)CC1 (stereo not drawn) | -17 | -1 | 53* | 0 | 1 | 5
CSc1ccc(Cn2c(C)c(C(=O)NCc3cccs3)sc2=O)cc1 | -2 | -4 | -12 | -4 | 4 | 27
C=C1C(=O)C23C(O)C1CCC2C12COC3(O)C(O)C1C(C)(C)CCC2O (stereo not drawn) | -16 | 21 | 14 | 3 | 0 | -18
Cc1ccc(COn2c(-c3ccc(Cl)cc3Cl)nc3ncccc32)cc1 | 35* | -22 | -16 | -6 | 1 | 11
COc1ccccc1N(C)S(=O)(=O)c1ccc(C(=O)NCc2ccccc2CN2CCCC2)cc1 | 36* | -14 | -14 | -6 | 4 | 13
CC(C)(CNC(=O)c1cccc(S(=O)(=O)N2CCCCC2)c1)N1CCOCC1 | -18 | 19 | 7 | -6 | 0 | 11
CCc1ccc(CN(C)C(=O)c2cc(COc3cccc4cnccc34)on2)cc1 | 42 | -12 | 25* | -1 | 10 | -18
CC1CCN(CCCNC(=O)C2CCC(CNS(=O)(=O)c3cccc4nsnc34)CC2)CC1 (stereo not drawn) | 65* | -23 | -2 | -6 | 1 | -3
CC1CCCN1CC#CC(O)(c1ccccc1)c1ccccc1 (stereo not drawn) | 100* | -28 | -6 | -9 | 0 | 6
C=CCN(C)CC/C=C1\c2ccccc2CSc2ccccc21 | 91* | -20 | -2 | -6 | 1 | 13
COc1ccc(NC(=O)COc2ccccc2C(N)=O)cc1S(=O)(=O)N1CCCCC1 | -17 | 14 | -5 | -1 | 1 | 12
O=S1(=O)N[C@@H](Cc2ccccc2)COc2cccc(N3CCSCC3)c21 | / | / | -13 | / | 4 | 25
CC(C)C[C@H]1COc2cc(N3CCC[C@H]3CO)ccc2S(=O)(=O)N1 | / | / | -11 | / | 0 | -6
